The whole screen tested about 16,000 compounds, of which about 5,100 (32%) were called active. Another 25% or so got no clear call; they are omitted. Some of the results follow. Values without a mark were called inactive. The call rests on the fitted dose curve; in most records, active means well fitted curve in the direction sought with a large enough effect; inconclusive means small, poorly fitted or top-dose-only effect, or effect the other way; inactive means no such curve, though single readings can be large or run the other way.
These compounds were tested against Cytochrome P450 3A4 (Homo sapiens) (UniProt P08684) (assay: Cytochrome panel assay with activity outcomes). Conditions: recombinant CYP, pro-luciferin dealkylation, luminescence, p450-cyp3a4; series mostly up to 57.1 µM.
Cytochrome P450 3A4 (Homo sapiens), sequence (P08684 whole entry, looked up): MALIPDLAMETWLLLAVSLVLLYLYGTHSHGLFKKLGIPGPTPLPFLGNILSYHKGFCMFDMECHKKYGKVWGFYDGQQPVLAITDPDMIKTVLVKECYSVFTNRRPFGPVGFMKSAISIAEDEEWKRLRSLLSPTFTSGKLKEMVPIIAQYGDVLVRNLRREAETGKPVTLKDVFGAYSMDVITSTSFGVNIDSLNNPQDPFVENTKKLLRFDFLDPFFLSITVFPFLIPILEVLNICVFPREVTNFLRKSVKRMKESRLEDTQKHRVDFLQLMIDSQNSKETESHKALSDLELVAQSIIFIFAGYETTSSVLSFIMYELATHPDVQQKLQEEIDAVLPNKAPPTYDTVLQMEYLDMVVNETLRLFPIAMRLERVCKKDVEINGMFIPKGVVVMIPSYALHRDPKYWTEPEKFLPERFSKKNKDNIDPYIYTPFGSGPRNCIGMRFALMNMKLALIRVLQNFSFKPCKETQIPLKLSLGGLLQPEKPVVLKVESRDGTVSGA
On the % scale 0 is the no-effect control and ±100 the full control effect.

Structure (SMILES)	AC50	activity, negative = inhibition
CCCNC(=O)OC[C@@H]1O[C@H](CCO/N=C\C[C@H]2C=C[C@H](OC(C)=O)[C@@H](COC(C)=O)O2)C=C[C@@H]1Oc1ccc(OC)cc1	3.98 µM (active)	
COc1cc(C2C(C#N)=C(N)N(Nc3ccccc3)C3=C2C(=O)CC(C)(C)C3)ccc1OCc1ccccc1 (stereo unspecified)	2.82 µM (active)	
CC1(C)C(=O)C(c2ccccc2)=C2CN3C(=O)N(CCc4ccccc4)C(=O)C3(Cc3ccccc3)C=C21 (stereo unspecified)	2 µM (active)	
COc1ccc(-c2nnc(SCc3cccc(C)c3)n2N)cc1	10 µM (active)	
CCOc1ccc(-c2nn(-c3ccccc3)cc2/C=C2\SC(N)=NC2=O)cc1C	inactive	
COCCn1c(=O)c(-c2cccs2)nc2cncnc21	15.8 µM (active)	
Cc1ccc(N=Nc2c(N)n(-c3ccccc3)[nH]c2=O)cc1	11.2 µM (active)	
CC(=O)OC[C@@H]1O[C@H](CCO/N=C(\C)CCC(=O)OC[C@@H]2O[C@H](C#Cc3ccccc3)C=C[C@@H]2Oc2ccc(C)cc2)C=C[C@@H]1OC(C)=O	3.16 µM (active)	
Cn1ncc(C#N)c1/N=C/N1CCCCCC1	inactive	
CC(C)(C)c1ccc(OCC(=O)N/N=C/c2cc(Br)ccc2OC(=O)c2ccco2)cc1	inactive	
CCc1ccc(OCC(=O)Nc2ccc(-c3nc4ccccc4o3)c(O)c2)cc1	inactive	
Cc1ccccc1CSc1nnc(-c2cccs2)n1Cc1ccco1	4.47 µM (active)	
COCCn1c(=O)c(-c2ccc(F)cc2)nc2cnc(N3CCOCC3)nc21	inactive	
O=S(=O)(Nc1nc(-c2sccc2Cl)cs1)c1cc(Cl)ccc1Cl	7.94 µM (active)	
CCCOC(=O)c1c(-c2ccccc2)nc(CC)c(C(=O)SCC)c1CCC	10 µM (active)	
O=c1c2c(nc3c(-c4ccccc4)c[nH]n13)CCC2	inactive	
O=C(c1ccncc1)N1CCC2(CC1)CN(c1cccc(-c3ccccc3)c1)C2	7.94 µM (active)	
O=C(CCN1CCN(c2ccccc2F)CC1)Nc1ccccc1F	inactive	
NC(=O)OCC(COC(N)=O)c1ccccc1	inactive	
Clc1ccccc1-c1nc(NC2CCNCC2)c2ccccc2n1	inactive	
COc1cc(-n2ccnc2SC)c(Cl)cc1Cl	14.1 µM (active)	
COc1ccc(NC(=O)c2cccs2)c([N+](=O)[O-])c1	14.1 µM (active)	
O=C(Nc1cccc(F)c1)N1CCCC2(CCN(C(=O)c3cc(C(F)(F)F)cc(C(F)(F)F)c3)CC2)C1	12.6 µM (active)	

Structure (SMILES)	AC50	activity, negative = inhibition
COc1ccc(OC)c(C(=O)CN2C(=O)NC(C)(c3ccccc3)C2=O)c1 (stereo unspecified)	10 µM (active)	
CN(C)S(=O)(=O)Oc1ccc(Cl)cc1C(=O)Nc1cccc(C(F)(F)F)c1	12.6 µM (active)	
CN(C)c1ccc(-c2cc(Nc3ccc(F)cc3)ncn2)cc1	10 µM (active)	
Cc1cccc(NC(=S)NNC(=O)c2csc3c2CCCC3)c1		-15.2% [at 2.29 µM]
CCOC(=O)N1CCN(C(=O)c2cccn3c(=O)c4cc(Cl)ccc4nc23)CC1	inactive	
Cc1ccc(NC(=O)NNC(=O)C2CC(c3cccnc3)=NO2)cc1 (stereo unspecified)	inactive	
CN(Cc1ccco1)c1ccnc(-c2ccccc2C(F)(F)F)n1	inactive	
CCO/C(C)=N/n1c2nc3ccccc3nc2c2c(=O)n(CC(C)C)c(C)nc21	28.2 µM (active)	
O=C(c1ccc(C(F)(F)F)cc1)c1c[nH]c(C(=O)NCCCn2ccnc2)c1	1 µM (active)	
Cc1ccc(N=CC2=C(O)CC(c3ccco3)CC2=O)cc1 (stereo unspecified)	inactive	
NCCSCCc1ccccc1		-8.42% [at 11.4 µM]
CC1(C)[C@@H]2CC[C@]1(C)[C@@H](OC(=O)/C=C\c1ccccc1)C2		-9.57% [at 11.4 µM]
Cc1ccccc1-c1cncnc1NCc1cccnc1	0.631 µM (active)	
Cc1cc(N2C(=O)C(O)=C(C(=O)c3ccco3)C2c2ccc(O)cc2)no1 (stereo unspecified)	inactive	
COc1ccccc1C(=O)NC(=S)N1CCCc2ccccc21	inactive	
Cn1c(=O)c2c(ncn2C[C@@H](O)CO)n(C)c1=O	inactive	
Cc1ccc2ccccc2c1CSc1nc(N)nc2c1ncn2CC(C)C		-24.4% [at 11.4 µM]
O=c1c(Cc2ccccc2)c(O)nc2n1CCS2		-2.9% [at 2.29 µM]
CCCC/C=C/C(NC(=O)c1cccs1)c1ccccc1 (stereo unspecified)	12.6 µM (active)	
O=C1CCCCC(=O)c2ccccc2N1	inactive	
c1c[nH]c(CN2CCOCC2)n1		-23.7% [at 11.4 µM]
CCCCN(CC)Cc1ccc(CNC(=O)Nc2ccc(OC)cc2OC)o1	22.4 µM (active)	
COc1ccccc1CNc1nc(-c2cccc(C#N)c2)nc2ccccc12	10 µM (active)	

Source: PubChem BioAssay AID1851 (National Center for Advancing Translational Sciences (NCATS), 2009)
